This is an account of results in PubChem BioAssay.

Calls of active or inactive are those of the source.

In assay [1] the test system is Human papillomavirus type 1a protein E7 (residues 44-93). Put plainly: small molecules binding HPV E7 44-93 – biochemical, small-molecule microarray, residues 44-93, 635 nm fluorescence, primary screen (AID 1108).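 Also: E7 fragment applied at 1 µg/mL in TBST for 1 h at 4 C; score combines spot fluorescence with its signal to noise ratio.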 Particulars: fluorescence 635 nm, higher = more signal.
A short description of assay [2]: hepatitis C replication reporter changes, two-sided – Huh7 cells, luciferase reporter, HCV replication inhibitor project, primary screen (AID 1109).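 Also: huh7 hepatoma cells harbouring a luciferase neomycin HCV replicon reporter; luciferase luminescence as measure of HCV replicon replication; test concentration not given here.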 Particulars: Huh7 HCV replicon luciferase reporter, 48 h; higher = more signal. (In general: Reporter assays use an easily measured gene product as a stand-in for the process of interest.)
Assay [3] has as its target Left-right determination factor 2 (Homo sapiens) (UniProt O00292). Description: small molecules binding LEFTY2 protein – biochemical, small-molecule microarray, 635 nm fluorescence scan, primary screen (AID 1110). Particulars: higher = more signal.
The target in assay [4] is Calmodulin-1 (Homo sapiens) (UniProt P0DP23). Description: small molecules binding calmodulin-1 with EGTA – biochemical, small-molecule microarray, Cy5-labelled CALM1, profiling panel (AID 1111).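 Also: labelled calmodulin applied in Tris saline Tween buffer holding calcium plus EGTA and DTT.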 To be noted: Cy5-CALM1 binding fluorescence, higher = more signal.
The target is the same in assay [5]. Put plainly: small molecules binding Ca-loaded calmodulin-1 – biochemical, small-molecule microarray, Cy5-labelled CALM1, plus calcium, artefact control for SMM control-protein annotation, profiling panel (AID 1112).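 Also: score merges spot fluorescence with signal to noise from triplicate slides.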 To be noted: Cy5-CALM1 binding fluorescence, higher = more signal.
A short description of assay [6]: probe aWnt5a binding to arrayed compounds – biochemical, biotinylated probe, 635/667 nm fluorescence, primary screen (AID 1113).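 Also: score merges 667 nm fluorescence intensity with signal-to-noise per printed feature.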 To be noted: small-molecule microarray, higher = more signal.
Assay [7] is described as follows: probe aShh binding to arrayed compounds – biochemical, biotinylated probe, 635/667 nm fluorescence, primary screen (AID 1114).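 Also: probe is biotin-labelled aShh protein from a stem cell growth factor screen; measures binding of labelled protein to compounds printed on the slide; score merges feature fluorescence at 667 nm with signal-to-noise.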 To be noted: small-molecule microarray, higher = more signal.
Assay [8] can be described thus: probe aNog binding to arrayed compounds – biochemical, biotinylated probe, 635/667 nm fluorescence, primary screen (AID 1115).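 Also: probe is biotinylated aNog protein used at 0.15 µg/mL for 1 h at 4 C; z-score combines 667 nm fluorescence of each spot with its signal to noise.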 To be noted: small-molecule microarray, higher = more signal.
In assay [9] the target is Torsin-1A-interacting protein 1 (Homo sapiens) (UniProt Q5JTV8). Description: compound microarray binding of lysate hLAP1 – cell lysate, small-molecule microarray, COS7 lysate, 635/667 nm fluorescence, primary screen (AID 1116). To be noted: 635 nm fluorescence, higher = more signal.
Assay [10] concerns the target Alpha-bungarotoxin (Bungarus multicinctus) (UniProt P60615). Description: compounds binding labelled alpha-BTX control protein – biochemical, small-molecule microarray, Alexa647 label, 635/667 nm fluorescence, artefact control for SMM control protein annotation, profiling panel (AID 1117). To be noted: alpha-BTX-A647 binding fluorescence, higher = more signal.
The next assay has as its target Albumin (Bos taurus) (UniProt P02769). Put plainly: compounds binding labelled BSA control protein – biochemical, small-molecule microarray, Alexa647 label, 635/667 nm fluorescence, artefact control for SMM control protein annotation, profiling panel (AID 1118).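 Also: score merges 667 nm emission intensity and signal-to-noise per printed compound spot.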 To be noted: BSA-A647 binding, fluorescence 635 nm, higher = more signal.
Assay [11] in a line: probe aXIP binding to arrayed compounds – biochemical, NeuroSMM set, 635/667 nm fluorescence, primary screen (AID 1119).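 Also: probe is the protein aXip251-270 applied at 1 µg/mL to compound-printed slides; binding of probe to printed compounds measured as 667 nm fluorescence plus signal to noise.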 To be noted: small-molecule microarray, higher = more signal, called active from +8 up or from −8 down.
A short description of assay [12]: probe aNOTCH3 binding on compound microarray – biochemical, small-molecule microarray, 635/667 nm fluorescence, primary screen (AID 1120).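 Also: probe is a biotin-tagged antibody raised against NOTCH3 rather than NOTCH3 protein; score merges spot fluorescence near 667 nm with spot signal to noise.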 Particulars: higher = more signal.
Assay [13] can be described thus: probe aNOTCH2 binding on compound microarray – biochemical, small-molecule microarray, 635/667 nm fluorescence, primary screen (AID 1121).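 Also: score merges feature fluorescence read at 667 nm with its signal to noise.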 To be noted: higher = more signal.
Assay [14] addresses Carbonic anhydrase 2 (Homo sapiens) (UniProt P00918). Put plainly: compounds binding carbonic anhydrase 2 – biochemical, small-molecule microarray, Alexa647-labelled CAII, profiling panel (AID 1122). Particulars: CAII-A647 binding fluorescence, higher = more signal.
A short description of assay [15]: COS7 lysate on small-molecule microarray, probe aHis, 635 nm (AID 1123).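 Also: z-score combines 667nm fluorescence intensity with signal-to-noise per printed compound spot.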 To be noted: COS7 cell lysate, fluorescence, higher = more signal.
Assay [16] can be described thus: probe aLAP1 signal on lysate-treated microarray – cell lysate, small-molecule microarray, COS7 lysate, primary screen (AID 1124).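 Also: lysate comes from COS7 cells expressing LAP1 and is applied at 0.3 µg/mL; score merges spot fluorescence near 667 nm with signal-to-noise over triplicate slides.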 To be noted: probe aLAP1, fluorescence, higher = more signal.
A further assay relates to Sam68 (KHDRBS1). Description: compounds binding KHDRBS1 protein – biochemical, small-molecule microarray, 635 nm fluorescence, primary screen (AID 1125).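 Also: score merges 667 nm channel intensity with signal to noise over triplicate slides.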 Particulars: higher = more signal.
Assay [17] has as its system Chordin-like protein 2 (CHRDL2). Description: compounds binding chordin-like 2 – biochemical, small-molecule microarray, 635 nm fluorescence, primary screen (AID 1126).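 Also: printed compound slides probed with Chrdl2 protein at 4 µg/mL for 1 h at 4 C; score merges 667 nm emission intensity with signal to noise over three replicate slides.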 To be noted: fluorescence 635 nm, higher = more signal.
In assay [18] the target is Concanavalin-A (Canavalia ensiformis) (UniProt P02866). Put plainly: compounds binding concanavalin A lectin – biochemical, small-molecule microarray, Alexa647 label, 635 nm, artefact control for SMM control protein annotation, primary screen (AID 1127).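 Also: z combines 667 nm emission intensity with signal-to-noise across three replicate slides.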 To be noted: ConA-A647 binding fluorescence, higher = more signal.
Chain of Concanavalin-A (Canavalia ensiformis) (P02866 whole entry, looked up): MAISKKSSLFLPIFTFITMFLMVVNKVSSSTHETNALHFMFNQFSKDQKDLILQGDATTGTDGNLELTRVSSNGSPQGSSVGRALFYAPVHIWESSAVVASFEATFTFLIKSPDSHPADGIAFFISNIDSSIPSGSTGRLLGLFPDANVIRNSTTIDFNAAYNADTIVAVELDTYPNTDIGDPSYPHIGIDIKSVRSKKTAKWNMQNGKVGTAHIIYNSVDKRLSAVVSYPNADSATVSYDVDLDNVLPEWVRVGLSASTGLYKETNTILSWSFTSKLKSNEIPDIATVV

Chain of Albumin (Bos taurus) (P02769 whole entry, looked up): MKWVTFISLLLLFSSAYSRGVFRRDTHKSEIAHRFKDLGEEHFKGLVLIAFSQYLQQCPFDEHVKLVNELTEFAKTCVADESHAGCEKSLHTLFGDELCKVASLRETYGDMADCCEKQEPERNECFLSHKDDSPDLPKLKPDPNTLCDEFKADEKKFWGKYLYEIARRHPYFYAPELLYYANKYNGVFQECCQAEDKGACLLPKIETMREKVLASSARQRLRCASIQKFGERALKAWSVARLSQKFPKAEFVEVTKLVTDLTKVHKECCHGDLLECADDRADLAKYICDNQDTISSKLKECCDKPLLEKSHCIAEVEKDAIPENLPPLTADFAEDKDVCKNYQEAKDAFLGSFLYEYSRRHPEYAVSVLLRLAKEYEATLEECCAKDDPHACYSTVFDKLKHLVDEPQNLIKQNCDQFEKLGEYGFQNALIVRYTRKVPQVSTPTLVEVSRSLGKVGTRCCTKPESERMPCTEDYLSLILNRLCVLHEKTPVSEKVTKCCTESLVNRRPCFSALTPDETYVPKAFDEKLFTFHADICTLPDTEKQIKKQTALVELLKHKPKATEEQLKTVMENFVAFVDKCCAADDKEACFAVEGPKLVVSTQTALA
Chain of Torsin-1A-interacting protein 1 (Homo sapiens) (Q5JTV8 whole entry, looked up): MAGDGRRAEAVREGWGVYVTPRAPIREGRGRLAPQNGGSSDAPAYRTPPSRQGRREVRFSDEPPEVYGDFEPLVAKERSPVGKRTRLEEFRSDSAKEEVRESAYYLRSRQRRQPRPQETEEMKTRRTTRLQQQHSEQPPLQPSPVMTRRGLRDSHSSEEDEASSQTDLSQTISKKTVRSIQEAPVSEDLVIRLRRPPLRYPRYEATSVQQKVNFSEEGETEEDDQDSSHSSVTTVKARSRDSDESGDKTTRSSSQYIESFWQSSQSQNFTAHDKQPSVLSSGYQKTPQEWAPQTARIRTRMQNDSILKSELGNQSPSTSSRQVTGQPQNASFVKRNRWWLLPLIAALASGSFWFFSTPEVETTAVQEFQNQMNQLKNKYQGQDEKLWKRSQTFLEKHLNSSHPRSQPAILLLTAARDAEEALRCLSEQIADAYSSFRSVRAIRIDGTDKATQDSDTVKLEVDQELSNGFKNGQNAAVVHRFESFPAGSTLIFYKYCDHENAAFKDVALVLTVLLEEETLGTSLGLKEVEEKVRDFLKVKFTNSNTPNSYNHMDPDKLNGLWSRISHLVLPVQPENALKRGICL
Chain of Left-right determination factor 2 (Homo sapiens) (O00292 whole entry, looked up): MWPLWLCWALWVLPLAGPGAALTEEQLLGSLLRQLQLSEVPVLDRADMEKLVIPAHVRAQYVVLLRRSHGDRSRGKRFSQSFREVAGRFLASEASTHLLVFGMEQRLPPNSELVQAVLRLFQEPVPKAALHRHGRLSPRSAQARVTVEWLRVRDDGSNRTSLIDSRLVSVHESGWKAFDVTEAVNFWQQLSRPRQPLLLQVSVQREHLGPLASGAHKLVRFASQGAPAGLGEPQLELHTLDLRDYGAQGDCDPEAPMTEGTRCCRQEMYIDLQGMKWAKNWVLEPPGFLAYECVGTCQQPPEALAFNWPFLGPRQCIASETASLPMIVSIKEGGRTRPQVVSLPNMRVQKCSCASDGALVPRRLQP
Chain of Alpha-bungarotoxin (Bungarus multicinctus) (P60615 whole entry, looked up): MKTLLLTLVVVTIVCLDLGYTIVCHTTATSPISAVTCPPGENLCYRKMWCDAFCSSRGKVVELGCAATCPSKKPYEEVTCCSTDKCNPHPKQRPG

For the compound `NCCCCCNC(=O)[C@@H]1C[C@@H]2C(=O)N[C@@H](Cc3ccccc3)C(=O)N2[C@@H]1c1cccc(OCCO)c1`, the composite z-score is 0.762 in assay [1]; -0.178 in [3]; 0.429 in assay [4]; 0.791 in [5]; 0.404 in [6]; -0.0652 in assay [7]. The composite z-score is 0.0256 in assay [8]; 0.362 in assay [9]; 1.69 in [10]; 0.654 with Albumin (Bos taurus); 0.0087 in assay [12]; -0.112 in assay [13]. Moreover, the composite z-score in assay [14] was 0.698; in assay [15], 1.18; in assay [16], 0.463; with Sam68 (KHDRBS1), 0.861; in assay [17], -0.0335; in assay [18], 1.05. The same compound showed a z-score in [2] of -0.988. Besides, the composite Z-score in [11] is 0.376 (inactive).

As to `C=CCNC(=O)[C@H]1[C@@H]2C(=O)O[C@@H](c3ccccc3)[C@@H](c3ccccc3)N2[C@@H](c2ccc(OCCO)cc2)[C@]12C(=O)Nc1ccc(C#CC3=CCCCC3)cc12`, the composite z-score in assay [1] is 1.4; in assay [3], 0.477; in [4], 0.508; in assay [5], -0.36; in assay [6] it was 0.0101; in assay [7], 0.13. For the same compound, the composite z-score was -0.143 in assay [8]; 1.26 in assay [9]; 1.11 in assay [10]; 0.17 with Albumin (Bos taurus); -0.0933 in [12]; -0.0703 in assay [13]. Besides, the composite z-score in [14] came out at 0.338; in assay [15], 0.999; in assay [16], 0.272; with Sam68 (KHDRBS1), 1.31; in assay [17], 0.105; in assay [18] it was 0.994. Also, the z-score in assay [2] is -2.4. Moreover, the composite Z-score in [11] was 0.0758 (inactive).

For `CC(C)(C)OC(=O)CC[C@]1(C(=O)NCC(O)CO)COC(c2ccc(OCCCO)cc2)=N1` (stereo not given in full), the composite z-score is 1.31 in assay [1]; -0.455 in assay [3]; 1.5 in assay [4]; 0.834 in assay [5]; -0.0512 in assay [6]; 0.275 in assay [7]. Further, the composite z-score was 0.592 in assay [8]; 1.7 in [9]; 1.88 in assay [10]; 0.693 with Albumin (Bos taurus); 0.0425 in assay [12]; -0.106 in [13]. In addition, the composite z-score in assay [14] was 0.828; in [15], 2.68; in assay [16] it was -0.45; in the assay on Sam68 (KHDRBS1), 0.949; in assay [17], -1.53; in assay [18], 0.504. For the same compound, in assay [2], the z-score is -0.105. In [11], the composite Z-score was 0.0333 (inactive).

Consider `O=C1OCCC/C=C\[C@H]2OC34C=CCN(CCN5CCOCC5)C(=O)[C@H]3N(CCCO)C(=O)[C@@H]4C12` (stereo not given in full), for which the composite z-score is -0.941 in assay [1]; -0.27 in assay [3]; -1.01 in assay [4]; -0.147 in [5]; -0.18 in assay [6]; -0.26 in assay [7]. Also, the composite z-score in assay [8] is -0.23; in assay [9], 1.05; in assay [10] it was 1.19; with Albumin (Bos taurus) it was -0.843; in [12], -0.182; in [13], -0.178. Besides, the composite z-score in [14] was 0.888; in assay [15], 3.72; in assay [16], 1.6; in the assay on Sam68 (KHDRBS1) it was -0.284; in assay [17], -0.575; in [18] it was 0.167. Further, the z-score in assay [2] was -0.61. The composite Z-score in [11] is 0.546 (inactive).

With `NCCCCCNC(=O)[C@@H]1C[C@@H]2C(=O)NCC(=O)N2[C@@H]1c1ccc(O)cc1`, the composite z-score in [1] was 1.37; in assay [3], 1.3; in [4] it was 0.957; in assay [5] it was 0.281; in assay [6] it was -0.008; in assay [7], -0.138. Moreover, the composite z-score in [8] is -0.036; in [9] it was 0.855; in assay [10], 1.15; in the assay with Albumin (Bos taurus), 0.802; in assay [12], -0.0889; in assay [13], -0.108. Also, the composite z-score in [14] turned out to be 0.558; in [15], 0.899; in assay [16] it was 0.249; with Sam68 (KHDRBS1), 1.31; in [17] it was 0.831; in assay [18], 1.06. Also, in assay [2], the z-score was found to be 0.358. Further, the composite Z-score in [11] was 0.126 (inactive).

Consider `CC(C)(C)OC(=O)CC[C@]12N=C(c3ccc(OCCCO)cc3)O[C@H]1c1ccccc1N(CCS(=O)(=O)c1ccccc1)C2=O`, for which the composite z-score is 1.39 in assay [1]; 0.497 in assay [3]; 0.234 in assay [4]; -0.353 in assay [5]; 0.0706 in [6]; 0.287 in [7]. In addition, the composite z-score is -0.344 in [8]; 0.751 in [9]; 1.41 in assay [10]; 0.0963 with Albumin (Bos taurus); 0.21 in assay [12]; -0.0241 in assay [13]. Further, the composite z-score in assay [14] amounted to 0.422; in assay [15], 2.48; in assay [16], 0.53; with Sam68 (KHDRBS1) it was 1.3; in assay [17], 0.765; in assay [18], 1.14. Also, in assay [2], the z-score was -0.664. For the same compound, the composite Z-score in assay [11] is 1.02 (inactive).
